CYP2C9 act = increases human cytochrome P450 2C9 activity; P11712; recombinant CYP2C9, luciferin-H conversion, luminescence; stronger effect = higher value; factor 1 = untreated enzyme, 0 = blocked; actives 1.4% (n = 96,000); activation factor at 5 µM; AID 1024;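 active = activation factor of 2 or more for CYP2C9 at a 5 µM dose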;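 note: 0 = sulfaphenazole-blocked wells and 1 = vehicle-only wells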
PTK2B oligo ant = blocks oligomerization of human Pyk2 in cells; Q293 cells, Pyk2 FERM NanoBiT luminescence; stronger effect = lower value; z-score (the deposit names both 25 µM and 10 µM); actives 0.83% (n = 99,000); AID 1347419;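 active = Z-score of -3 or lower, scaled per plate to the spread of control and sample wells; inactive = z-score above -3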;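 note: negative z-score means lost luminescence so less FERM oligomerization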
CYP2C19 activ = cytochrome P450 2C19 (human) activation; recombinant CYP2C19, luciferin-H EGE luminescence; stronger effect = higher value; 0 = fully inhibited enzyme, 1 = untreated enzyme; activation factor at 5 µM; 96,000 tested, under 10 active;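 active = activation factor of at least 2 at 5 µM in the primary screen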;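 note: 0 = wells with 2.5 mM tranylcypromine and 1 = vehicle-only wells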
Target sequence (P33261 whole entry, looked up): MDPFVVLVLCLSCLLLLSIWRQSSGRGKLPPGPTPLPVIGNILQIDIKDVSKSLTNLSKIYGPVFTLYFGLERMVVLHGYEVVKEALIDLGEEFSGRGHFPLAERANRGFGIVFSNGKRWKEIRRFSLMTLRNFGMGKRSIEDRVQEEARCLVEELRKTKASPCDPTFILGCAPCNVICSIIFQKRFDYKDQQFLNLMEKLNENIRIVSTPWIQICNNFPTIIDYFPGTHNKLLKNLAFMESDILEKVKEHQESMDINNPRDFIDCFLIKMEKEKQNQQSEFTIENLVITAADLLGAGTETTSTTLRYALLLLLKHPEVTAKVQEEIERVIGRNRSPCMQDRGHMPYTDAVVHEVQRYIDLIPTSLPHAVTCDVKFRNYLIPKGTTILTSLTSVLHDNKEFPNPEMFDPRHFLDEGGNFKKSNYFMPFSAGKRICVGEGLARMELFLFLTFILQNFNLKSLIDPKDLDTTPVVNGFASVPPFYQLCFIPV
CYP2C19 inhib = human CYP2C19 inhibition; P33261; CYP2C19 Supersomes, luciferin-H EGE luminescence, 30 min; inhibition, % at 5 µM; actives 21% (n = 96,000);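 active = CYP2C19 inhibition above a set limit at 5 µM in the primary screen, cut at about 50% in these data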;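 note: plate controls were negative control wells for no effect and 2.5 mM tranylcypromine positive control for full effect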
CYP2C9 inhib = human CYP2C9 inhibition | AID 777 | actives 20% (n = 96,000) | CYP2C9 Supersomes, luciferin-H conversion, luminescence | inhibition, % at 5 µM;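 active = blocking of liver enzyme CYP2C9 beyond about 50% at 5 µM, limit read from the data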
* = called active by the depositor. Sampled rows, rich in hits. Any-hit rate of the full collection: about 28%.

`CC(=O)N(c1ccccc1)c1nc(C)cc(C)c1C#N` gave PTK2B oligo ant 0.2.
CCN(CC)S(=O)(=O)c1ccc2nnn(OCC(=O)Nc3cccc(C#N)c3)c2c1 was read as CYP2C9 act 0, PTK2B oligo ant -1.82, CYP2C19 activ 0.1, CYP2C19 inhib 94.0* and CYP2C9 inhib 97.4*.
For OCCSc1nnc(Nc2ccccc2)s1 the results were CYP2C9 act 1, PTK2B oligo ant -0.1, CYP2C19 activ 0.8, CYP2C19 inhib 21.4 and CYP2C9 inhib -3.8.
For Cc1cc(NC(=O)CN2C(=O)C3CC=CCC3C2=O)no1 (stereo not drawn) the results were CYP2C9 act 1.2, PTK2B oligo ant 0.97, CYP2C19 activ 1.1, CYP2C19 inhib -8.6 and CYP2C9 inhib -17.8.
Screening CCOC(=O)c1sc(Nc2ccccc2)nc1C returned CYP2C9 act 0.6, PTK2B oligo ant -2.03, CYP2C19 activ 0.8, CYP2C19 inhib 24.2 and CYP2C9 inhib 40.6.
Screening CC(=O)c1ccc(N2CCN(C(=O)COc3ccc(F)cc3)CC2)c(F)c1 returned CYP2C9 act 0.5, PTK2B oligo ant 1.48, CYP2C19 activ 0.5, CYP2C19 inhib 53.0* and CYP2C9 inhib 48.1.
`COc1ccc(N2CCN(C(c3ccccc3)c3nnnn3Cc3ccc(F)cc3)CC2)cc1` (stereo not drawn) gave CYP2C9 act 0.6, PTK2B oligo ant -2.39, CYP2C19 activ 0.4, CYP2C19 inhib 63.8* and CYP2C9 inhib 40.0.
COCc1cc(=O)n2[nH]c(C)nc2n1 was read as CYP2C9 act 1.1, PTK2B oligo ant 0.11, CYP2C19 activ 1, CYP2C19 inhib 0.2 and CYP2C9 inhib -9.5.
COC(=O)C(OC(=O)c1ccc(OC)cc1)C(=O)OC was read as PTK2B oligo ant 2.08.
`CCOC(=O)c1c(NC(=O)COC(=O)c2c(C)noc2C)sc2c1CCC2` gave PTK2B oligo ant 0.58.
COc1ccc(OC)c(NC(=O)c2cc(-c3cc(Cl)ccc3O)n[nH]2)c1 was read as CYP2C9 act 2.4*, PTK2B oligo ant -2.04, CYP2C19 activ 1, CYP2C19 inhib 2.6 and CYP2C9 inhib -143.3.
For Cc1cc(C(F)(F)F)nc(SCC(=O)Nc2ccccc2)n1 the results were CYP2C9 act 1.1, PTK2B oligo ant -0.16, CYP2C19 activ 0.1, CYP2C19 inhib 91.0* and CYP2C9 inhib -14.5.
Screening COc1ccc(CCNC(=O)CC2SC(=NCCC(C)C)NC2=O)cc1OC (stereo not drawn) returned PTK2B oligo ant 0.37.
For COc1ccc(CCNC(=O)COc2ccc(-c3ccc(C)cc3)cc2)cc1OC the results were CYP2C9 act 0.3, PTK2B oligo ant -0.46, CYP2C19 activ 1, CYP2C19 inhib 3.1 and CYP2C9 inhib 74.5*.
c1ccc(CNc2nc3ccccc3[nH]2)cc1 was read as CYP2C9 act 1, PTK2B oligo ant -0.08, CYP2C19 activ 0.5, CYP2C19 inhib 48.1 and CYP2C9 inhib 2.2.
Cc1ccnc(N(C(=O)c2cccs2)C(=O)c2cccs2)c1 was read as CYP2C9 act 0.9, PTK2B oligo ant -0.12, CYP2C19 activ 0.9, CYP2C19 inhib 10.4 and CYP2C9 inhib 8.1.
For Brc1ccccc1Cn1c(-c2cscn2)nc2ccccc21 the results were CYP2C9 act 0.8, PTK2B oligo ant -0.08, CYP2C19 activ 0.4, CYP2C19 inhib 55.8* and CYP2C9 inhib 15.4.
Screening Cc1cc2c(c(=O)o1)C1(C(=O)N(C)c3ccccc31)C(C#N)=C(N)O2 (stereo not drawn) returned CYP2C9 act 0.9, PTK2B oligo ant -0.09, CYP2C19 activ 1, CYP2C19 inhib 2.3 and CYP2C9 inhib 7.9.
For COc1ccc(S(=O)(=O)NC2CC3CCC2C3)cc1Cl (stereo not drawn) the results were CYP2C9 act 1.6, PTK2B oligo ant -1.59, CYP2C19 activ 0.5, CYP2C19 inhib 46.8 and CYP2C9 inhib -59.9.
COc1cccc(-n2c(SCC(=O)NC(C)(C)C)nnc2-c2ccoc2C)c1 was read as CYP2C9 act 0.9, PTK2B oligo ant -0.11, CYP2C19 activ 0.3, CYP2C19 inhib 72.9* and CYP2C9 inhib 10.7.
For CC(C)OC(=O)Nc1ccc(Oc2c(F)c(F)c(F)c(F)c2F)cc1 the results were CYP2C9 act 0.9, PTK2B oligo ant 1.93, CYP2C19 activ 0.9, CYP2C19 inhib 5.1 and CYP2C9 inhib 7.4.
`Cc1ccc(-c2nnn(CC(=O)Nc3cccc4cccnc34)n2)o1` gave CYP2C9 act 0.6, PTK2B oligo ant 0.52, CYP2C19 activ 0.7, CYP2C19 inhib 33.2 and CYP2C9 inhib 39.3.
CCOc1ccccc1N(CC(=O)N1CCOCC1)S(=O)(=O)c1ccc(SC)cc1 was read as CYP2C9 act 0.6, PTK2B oligo ant 0.64, CYP2C19 activ 0.7, CYP2C19 inhib 29.1 and CYP2C9 inhib 38.8.
For COC(=O)c1cc(-c2c(C)oc3cc(O)ccc3c2=O)c(C)o1 the results were PTK2B oligo ant -0.08.
For O=C(CSc1nc(Nc2ccccc2)nc(N2CCOCC2)n1)Nc1ccc([N+](=O)[O-])cc1 the results were CYP2C9 act 0.2, PTK2B oligo ant -1.83, CYP2C19 activ 0.5, CYP2C19 inhib 52.9* and CYP2C9 inhib 77.2*.
CC(C)(C)c1ccc(/C=N/NC(=O)Cc2c[nH]c3ccccc23)cc1 was read as CYP2C9 act 0.3, PTK2B oligo ant -2.45, CYP2C19 activ 0.7, CYP2C19 inhib 27.6 and CYP2C9 inhib 74.0*.
COc1cccc(C2/C(=C(\O)c3c(C)nc4c(C)cccn34)C(=O)C(=O)N2CCCN(C)C)c1 (stereo not drawn) was read as CYP2C9 act 1.1, CYP2C19 activ 0.9, CYP2C19 inhib 5.2 and CYP2C9 inhib -6.3.
For Cc1ccccc1NC(=O)CSCCO the results were CYP2C9 act 1.1, PTK2B oligo ant 0.52, CYP2C19 activ 1.1, CYP2C19 inhib -8.9 and CYP2C9 inhib -9.7.
Screening COc1ccc(NC2=Nc3ccccc3N3C2=Nc2c(c(C)nn2-c2ccc(C)cc2)C3c2cccnc2)cc1 (stereo not drawn) returned CYP2C9 act 0.4, PTK2B oligo ant -2.56, CYP2C19 activ 0.7, CYP2C19 inhib 25.3 and CYP2C9 inhib 55.7*.
For O=C(Nc1cccnc1)C1CCCN(S(=O)(=O)c2ccccc2)C1 (stereo not drawn) the results were CYP2C9 act 0.6, PTK2B oligo ant -0.08, CYP2C19 activ 0.4, CYP2C19 inhib 64.5* and CYP2C9 inhib 42.0.
CCC(C(=O)NCc1ccc(F)cc1)N(Cc1ccco1)C(=O)c1snc(C(N)=O)c1N (stereo not drawn) was read as CYP2C9 act 0.5, PTK2B oligo ant -0.27, CYP2C19 activ 0.4, CYP2C19 inhib 57.8* and CYP2C9 inhib 50.3*.

Screening data deposited in PubChem BioAssay by Sanford-Burnham Center for Chemical Genomics.
